From PubChem BioAssay (NCI) come the findings set out here.

This is part of a sample that, as a whole, favours compounds with a hit. Of some 83,000 tested, about 20% had one in any assay.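 Single-concentration screen, 48 h exposure, 96-well plates. Endpoint: percent growth. Below 10 = active.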 Unmarked numbers belong to inactive results. Activity calls are given as the source filed them.

Some test systems named below: DU-145 prostate; K-562 leukemia; MALME-3M melanoma; MDA-MB-231 breast; RXF 393 renal; SF-268 CNS; SF-295 CNS; SF-539 CNS; UACC-257 melanoma; M14 melanoma; HCT-15 colon; HT29 colon; SNB-75 CNS; SNB-19 CNS; U251 CNS; PC-3 prostate; SK-MEL-5 melanoma; UACC-62 melanoma; LOX IMVI melanoma; SK-MEL-28 melanoma.
Common to all, as to experiment: NCI-60 one-dose screen, 48 h (100 = growth as untreated, 0 = no growth, -100 = all killed)
Holding throughout (conditions): 10 µM unless noted

For `CC(=O)OC[C@H]1OC(Sc2sc(C(=O)c3ccc(C)cc3)c(N)c2-c2nc3ccccc3s2)[C@H](OC(C)=O)[C@@H](OC(C)=O)[C@@H]1OC(C)=O` (stereo not given in full), the growth is 42.1% in the test on DU-145 prostate; 68.4% in the test with K-562 leukemia; 43.9% with MALME-3M melanoma; 30% in the test on MDA-MB-231 breast; 53.5% in the test on RXF 393 renal; 71% in the test on SF-268 CNS. For the same compound, the growth was 73.6% with SF-295 CNS; 28.2% with SF-539 CNS; 79.3% in the test with UACC-257 melanoma; 65.7% with M14 melanoma; 59.5% in the test with HCT-15 colon; 69% in the test with HT29 colon. For the same compound, the growth is 25.4% in the test with SNB-75 CNS; 74.4% with SNB-19 CNS; 59.5% in the test on U251 CNS; 63.2% in the test on PC-3 prostate; 45.5% with SK-MEL-5 melanoma; 55.8% in the test with UACC-62 melanoma. Besides, the growth is 54.5% in the test with LOX IMVI melanoma and 76.4% in the test on SK-MEL-28 melanoma.

Consider `C/C(=C\C(=O)c1ccc(Cl)cc1)c1ccc(Cl)cc1`, for which the growth was 113% with DU-145 prostate; 106% in the test on K-562 leukemia; 97.5% in the test with MALME-3M melanoma; 89.8% with MDA-MB-231 breast; 106% with RXF 393 renal; 96.4% with SF-268 CNS. The growth is 109% with SF-295 CNS; 104% with SF-539 CNS; 98.4% in the test on UACC-257 melanoma; 104% with M14 melanoma; 44.6% with HCT-15 colon; 109% with HT29 colon. Further, the growth is 92.8% with SNB-75 CNS; 99.9% in the test with SNB-19 CNS; 100% in the test on U251 CNS; 87.8% in the test on PC-3 prostate; 94.1% with SK-MEL-5 melanoma; 92.8% in the test on UACC-62 melanoma. For the same compound, the values for the growth with LOX IMVI melanoma and with SK-MEL-28 melanoma were 100% and 111%, respectively.

Regarding `Cc1ccc(C(C)C)cc1C(=O)C[n+]1ccccc1`, the growth in the test with DU-145 prostate was 107%; in the test with K-562 leukemia, 105%; in the test with MALME-3M melanoma, 95.9%; with MDA-MB-231 breast, 112%; with RXF 393 renal, 121%; with SF-268 CNS, 98.8%. The growth was 93.5% with SF-295 CNS; 97.1% in the test on SF-539 CNS; 115% in the test with UACC-257 melanoma; 95.6% in the test on M14 melanoma; 99.7% with HCT-15 colon; 88.2% in the test on HT29 colon. Besides, the growth with SNB-75 CNS was 95%; in the test with SNB-19 CNS, 106%; in the test on U251 CNS, 104%; in the test with PC-3 prostate it was 99.1%; in the test on SK-MEL-5 melanoma, 106%; with UACC-62 melanoma it was 106%. Also, the figures for the growth in the test on LOX IMVI melanoma and in the test with SK-MEL-28 melanoma were 100% and 97.3%, respectively.

As for `CN1CCN(c2ccc(-c3cnc4c(-c5csc6ccccc56)cnn4c3)cc2)CC1`, the growth in the test on DU-145 prostate was 9.16% (active); with K-562 leukemia it was 3.45% (active); in the test with MALME-3M melanoma it was -70.1% (active); in the test on MDA-MB-231 breast it was -25.3% (active); in the test with RXF 393 renal, -66.4% (active); in the test on SF-268 CNS, -15.8% (active). Further, the growth with SF-295 CNS was -49.7% (active); in the test with SF-539 CNS, -86.4% (active); in the test with UACC-257 melanoma, -76.3% (active); in the test on M14 melanoma it was -71.8% (active); with HCT-15 colon, -4.7% (active); in the test on HT29 colon it was -40.4% (active). The growth was -54.4% (active) with SNB-75 CNS; 13.3% in the test on SNB-19 CNS; -87.3% (active) in the test on U251 CNS; -12.4% (active) in the test on PC-3 prostate; -100% (active) with SK-MEL-5 melanoma; -2.26% (active) in the test on UACC-62 melanoma. For the same compound, the growth in the test on LOX IMVI melanoma is -91.2% (active); in the test with SK-MEL-28 melanoma, -7.59% (active).

Regarding `COc1ccc(/C=C/c2c(C(=O)/C=C/c3ccc(C(F)(F)F)cc3)c(C)nc3ccccc23)cc1`, the growth is -81% (active) in the test on DU-145 prostate; 8.15% (active) in the test on K-562 leukemia; -46.7% (active) in the test on MALME-3M melanoma; -20.2% (active) in the test on MDA-MB-231 breast; -83.9% (active) in the test with RXF 393 renal; 14.6% in the test with SF-268 CNS. Besides, the growth with SF-295 CNS was -49.3% (active); in the test on SF-539 CNS, -76.2% (active); in the test with UACC-257 melanoma, -38% (active); in the test on M14 melanoma it was -15% (active); in the test on HCT-15 colon it was -20.2% (active); with HT29 colon, 7.38% (active). For the same compound, the growth with SNB-75 CNS is 25.6%; in the test on SNB-19 CNS, -43.1% (active); in the test with U251 CNS, -69% (active); with PC-3 prostate, -23.4% (active); with SK-MEL-5 melanoma, -79.9% (active); with UACC-62 melanoma it was -29% (active). Further, the growth with LOX IMVI melanoma was -91.2% (active); in the test on SK-MEL-28 melanoma, -50.7% (active).

On to `Oc1ccc(-c2nc3ccc4[nH]ncc4c3c3c2CCCC3)c2cccnc12`, for which the growth in the test with DU-145 prostate is 11.6%; in the test on K-562 leukemia, 7.23% (active); in the test with MALME-3M melanoma, -3.69% (active); in the test with MDA-MB-231 breast, 18.8%; with RXF 393 renal, -9.52% (active); with SF-268 CNS it was 0.245% (active). Further, the growth in the test on SF-295 CNS was -4.23% (active); in the test on SF-539 CNS it was -1.03% (active); with UACC-257 melanoma, -20.4% (active); in the test with M14 melanoma, 3.35% (active); in the test with HCT-15 colon it was 4.75% (active); in the test with HT29 colon, 12.1%. Further, the growth is -23.1% (active) with SNB-75 CNS; 13.7% in the test with SNB-19 CNS; -4.46% (active) in the test on U251 CNS; 7.83% (active) in the test on PC-3 prostate; -4.91% (active) in the test with SK-MEL-5 melanoma; -11.5% (active) in the test with UACC-62 melanoma. Also, the figures for the growth in the test with LOX IMVI melanoma and with SK-MEL-28 melanoma were 3.42% (active) and 13.3%, respectively.

With `C#Cc1cccc(NC(=O)Nc2ccccc2NC(=O)CCl)c1`, the growth in the test with DU-145 prostate was 6.7% [8.25 µM] (active); in the test with K-562 leukemia, 9.69% [8.25 µM] (active); in the test on MALME-3M melanoma, -19.1% [8.25 µM] (active); in the test with MDA-MB-231 breast, -71.7% [8.25 µM] (active); with RXF 393 renal it was -81.1% [8.25 µM] (active); in the test with SF-268 CNS, -17.4% [8.25 µM] (active). The growth in the test with SF-295 CNS is 38.7% [8.25 µM]; in the test with SF-539 CNS it was -70.8% [8.25 µM] (active); in the test with UACC-257 melanoma it was -12.6% [8.25 µM] (active); in the test on M14 melanoma, -22.2% [8.25 µM] (active); in the test on HCT-15 colon, -19.8% [8.25 µM] (active); with HT29 colon, -15.5% [8.25 µM] (active). Moreover, the growth in the test on SNB-75 CNS is -83.9% [8.25 µM] (active); with SNB-19 CNS, 19.7% [8.25 µM]; in the test on U251 CNS, -85.2% [8.25 µM] (active); in the test with PC-3 prostate, -29% [8.25 µM] (active); in the test with SK-MEL-5 melanoma, -94.8% [8.25 µM] (active); in the test on UACC-62 melanoma, -94.1% [8.25 µM] (active). Further, the values for the growth in the test with LOX IMVI melanoma and in the test with SK-MEL-28 melanoma were -94.4% [8.25 µM] (active) and -10.4% [8.25 µM] (active), respectively.

On to `CN(C)CCCNc1nc2ccccc2c2c(=O)c3cc(F)ccc3sc12`, for which the growth was 26.2% in the test with DU-145 prostate; -27% (active) in the test with K-562 leukemia; 81.6% in the test on MALME-3M melanoma; -29.6% (active) in the test on MDA-MB-231 breast; 48.4% with RXF 393 renal; 52.5% in the test on SF-268 CNS. In addition, the growth in the test on SF-295 CNS is 78.2%; in the test with SF-539 CNS it was 27.3%; in the test with UACC-257 melanoma, 84.9%; with M14 melanoma it was -64.1% (active); in the test on HCT-15 colon, 17.7%; in the test on HT29 colon, 4.32% (active). Also, the growth with SNB-75 CNS is 65.6%; with SNB-19 CNS, 68.4%; in the test with U251 CNS it was 28.5%; with PC-3 prostate it was 50.2%; with SK-MEL-5 melanoma it was 72.6%; with UACC-62 melanoma it was -53.8% (active). For the same compound, the growth with LOX IMVI melanoma was -95% (active); in the test on SK-MEL-28 melanoma, -42.4% (active).
